From PubChem BioAssay
Compounds with a hit are over-represented: about 19% of the library has one in this group of screens.
TDP1 cell CPT: qHTS for Inhibitors of human tyrosyl-DNA phosphodiesterase 1 (TDP1): qHTS in cells in presence of CPT | chicken DT40 Tdp1-/-;hTDP1 cells + 20 nM CPT, ATP luminescence, 48 h | Potency, µM (top dose mostly 46.2 µM), inactives show at the highest dose activity change, negative = growth inhibition, most hits filed as inhibitors | hit rate 12% among 420,000 | AID 686979, 2013; further: potency means the concentration at half of the fitted maximal effect; on the % scale 0 is the no-effect control and ±100 the full control effect; nearly all actives have a fitted effect of over 55% in size
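Chicken DT40 Tdp1-/- cells stably complemented with human TDP1 were seeded at 400 cells/well in medium containing 20 nM camptothecin, exposed to pin-transferred compounds, and grown at 37 °C for at least 48 hr. Viability was read as ATP luminescence.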
TDP1 block: qHTS Assay for Inhibitors of Tyrosyl-DNA Phosphodiesterase (TDP1); hit rate 0.28% among 350,000; recombinant TDP1, AlphaScreen DNA substrate cleavage; Potency, µM (titrated, usually from 130 µM), inactives show at the top dose activity change, negative = inhibition, actives largely listed as inhibitors; further: potency means the concentration at half of the fitted maximal effect; on the % scale 0 is the no-effect control and ±100 the full control effect; nearly all actives have a fitted effect of over 40% in size
Target sequence (Q9NUW8 whole entry, looked up): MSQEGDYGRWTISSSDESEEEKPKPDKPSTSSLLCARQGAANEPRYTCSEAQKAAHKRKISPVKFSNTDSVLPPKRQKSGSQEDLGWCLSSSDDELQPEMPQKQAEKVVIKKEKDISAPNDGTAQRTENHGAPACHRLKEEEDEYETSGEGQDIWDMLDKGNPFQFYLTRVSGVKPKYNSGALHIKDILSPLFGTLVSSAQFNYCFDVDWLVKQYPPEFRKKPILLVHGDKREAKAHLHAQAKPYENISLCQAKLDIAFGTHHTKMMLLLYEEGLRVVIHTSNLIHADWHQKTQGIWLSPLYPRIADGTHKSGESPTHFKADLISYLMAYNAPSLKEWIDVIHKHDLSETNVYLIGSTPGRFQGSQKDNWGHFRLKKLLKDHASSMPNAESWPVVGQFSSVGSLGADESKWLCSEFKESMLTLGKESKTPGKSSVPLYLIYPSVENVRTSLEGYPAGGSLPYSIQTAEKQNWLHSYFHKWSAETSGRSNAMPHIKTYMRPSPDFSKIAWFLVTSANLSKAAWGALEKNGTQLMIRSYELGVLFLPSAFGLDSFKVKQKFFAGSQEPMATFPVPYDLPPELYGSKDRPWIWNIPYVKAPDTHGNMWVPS
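Here, a 5' biotin and 3' phosphotyrosine-FITC DNA oligonucleotide reports Tdp1 activity: intact substrate bridges AlphaScreen beads, while cleavage leaves a 3' phosphate and drops signal. All incubations at room temperature.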
HepG2 tox-1: qHTS for Inhibitors of TGF-b: Cytotox Counterscreen; HepG2 CAGA-GFP viability, ATP luminescence, 18 h; Potency, µM (series often up to 46.1 µM), without a hit: at the top dose activity change, negative = cytotoxicity, hits mostly cytotoxic; hit rate 0.76% among 410,000; AID 588856, 2011; further: potency means the concentration at half of the fitted maximal effect
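CellTiter-Glo luminescence gave cytotoxicity after 18 hours at 37 degrees C. The cells were HepG2 CAGA-GFP in 1% FBS DMEM, stimulated with 500 pg/mL TGF-beta after compound addition. %Activity was normalised to no-cell wells (complete cell-killing) and DMSO (no toxicity), and curves were fitted and classified.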
TGFb SMAD3 inh: qHTS for Inhibitors of TGF-b; HepG2 CAGA-GFP TGF-b/SMAD3 reporter, GFP fluorescence, 18 h; TGF-beta stimulated, 500 pg/mL final; Potency, µM (titrated, usually from 46.1 µM), for the others: top-dose activity, negative = inhibition, actives largely listed as inhibitors; hit rate 1.2% among 410,000; AID 588855, 2011; further: potency means the concentration at half of the fitted maximal effect; on the % scale 0 is the no-effect control and ±100 the full control effect; nearly all actives have a fitted effect of over 65% in size
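HEPG2 CAGA-GFP reporter cells (1000/well, DMEM with 1% FBS) received compounds, then recombinant TGF-beta at 500 pg/mL final for 18 hours at 37 degrees C. Per-cell GFP summed per well was normalised to unstimulated and stimulated DMSO controls before curve fitting.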
DT40 TDP1 no CPT: qHTS for Inhibitors of human tyrosyl-DNA phosphodiesterase 1 (TDP1): qHTS in cells in absence of CPT; DT40 Tdp1-/- hTDP1 cells, no CPT, ATP luminescence, 48 h; Potency, µM (series often up to 46.2 µM), without a hit: at the highest dose activity change, negative = growth inhibition, hits mostly inhibitors; hit rate 15% among 420,000; AID 686978, 2013; further: potency means the concentration at half of the fitted maximal effect; on the % scale 0 is the no-effect control and ±100 the full control effect; nearly all actives have a fitted effect of over 55% in size
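Chicken DT40 Tdp1-/- cells complemented with human TDP1, screened without camptothecin (DMSO vehicle only), 400 cells/well. Compounds pin-transferred, cells incubated at 37 °C for at least 48 hr. Growth read as ATP-dependent luminescence (CellTiter-Glo, 30 min at RT).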
IL1B secr inh: qHTS for Inhibitors of Inflammasome Signaling: IL-1-beta AlphaLISA Primary Screen. THP-1 LPS/ATP IL-1B secretion, AlphaLISA, 16 h; active compounds read low. activity change, % at 57.5 µM. AID 743279, 2014. hit rate 4.7% among 360,000; in the data active means activity change below about -50%; inconclusive means mostly about -30% to -49%; further: on the % scale 0 is the no-effect control and ±100 the full control effect
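Secreted IL-1B measured by AlphaLISA bead assay after 16 h compound exposure of THP-1 cells; compounds (final up to 57.5 uM) added 1 h before LPS (250 ng/mL) and ATP (1.25 mM) stimulation; lower signal means less secretion.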
TGFb CAGA inh: qHTS for Inhibitors of TGF-b: Confirmation of Cherry Picks. hit rate 63% among 1,600. HepG2 CAGA-GFP TGF-b reporter, GFP fluorescence, 18 h; cells stimulated with TGF-beta, 500 pg/mL. AID 720534, 2013. shares compounds with TGFb SMAD3 inh. Potency, µM (titrated, usually from 46.1 µM), inactives show top-dose activity, negative = inhibition, most hits filed as inhibitors; further: potency means the concentration at half of the fitted maximal effect; on the % scale 0 is the no-effect control and ±100 the full control effect; nearly all actives have a fitted effect of over 65% in size
HepG2 tox-2: qHTS for Inhibitors of TGF-b: Cytotox Counterscreen for Cherry Picks. shares compounds with TGFb SMAD3 inh. AID 720535, 2013. HepG2 CAGA-GFP viability, ATP luminescence, 18 h; cells stimulated with TGF-beta, 500 pg/mL. hit rate 27% among 1,600. Potency, µM (series often up to 46.1 µM), without a hit: top-dose activity, negative = cytotoxicity, hits mostly inhibitors; further: potency means the concentration at half of the fitted maximal effect; on the % scale 0 is the no-effect control and ±100 the full control effect; nearly all actives have a fitted effect of over 70% in size
TGFb CCL64 inh: qHTS for Inhibitors of TGF-b: CCL64 Cells Orthogonal Assay for Cherry Picks; Potency, µM (doses to about 46.1 µM), for the others: at the highest dose activity, negative = inhibition, usual class: inhibitors; shares compounds with TGFb SMAD3 inh; CCL64 CAGA-GFP reporter, TGF-b stimulated, GFP fluorescence, 18 h; hit rate 41% among 1,600; further: potency means the concentration at half of the fitted maximal effect; nearly all actives have a fitted effect of over 65% in size
COP TGFb inh: qHTS for Inhibitors of TGF-b: Hit Validation in HepG2 Cells using COP promoter | shares compounds with TGFb SMAD3 inh | HepG2 COP-GFP TGF-b reporter, GFP fluorescence, 18 h; cells stimulated by added recombinant TGF-beta | Potency, µM (top dose mostly 46.1 µM), without a hit: at the highest dose activity, negative = inhibition, usual class: inhibitors | hit rate 3% among 1,600 | AID 720537, 2013; further: potency means the concentration at half of the fitted maximal effect; nearly all actives have a fitted effect of over 70% in size
The depositor's hits bear a star; u = inconclusive; x = no result shown; [ ] = dose if it differs, or a comment. Unless noted, the call rests on the fitted dose curve; in most records, active means well fitted curve in the direction sought with a large enough effect; inconclusive means small, poorly fitted or top-dose-only effect, or another doubt; inactive means no such curve, though single readings can be large; an effect the other way counts as inactive or inconclusive.

SMILES | TDP1 cell CPT | TDP1 block | HepG2 tox-1 | TGFb SMAD3 inh | DT40 TDP1 no CPT | IL1B secr inh | TGFb CAGA inh | HepG2 tox-2 | TGFb CCL64 inh | COP TGFb inh
Cc1ccc(NC2=CC(c3ccccc3F)N(c3ccc(C)cc3)C2=O)cc1 (centres undefined) | -29% | 3% | -19% | 13% | u | x | x | x | x | x
CCCCc1nc2c(c3c1C[C@H](C)OC3)CN(C(=O)Cc1cccs1)CC2 | x | 9%[12.3 µM] | x | x | x | x | x | x | x | x
COc1cc(/C=C2\COC/C(=C\c3cc(OC)c(OC)c(OC)c3)C2=O)cc(OC)c1OC | 1.2µM* | 8% | 3.5µM* | 0.63µM* | 0.58µM* | -99* | 1.3µM* | 1.3µM* | 1.3µM* | 52%
Cc1ccc(S(=O)(=O)N(CC(=O)Nc2ccc(Cl)c([N+](=O)[O-])c2)C2CCCCC2)cc1 | u | 1% | -14% | 10µM* | u | -3 | u | -23% | u | 28%
